From PubChem BioAssay (EPA / NIEHS)
The source made the active and inactive calls. Rule for the calls: active = hit-call score of the fitted dose curve at least 0.9, where 1 is the maximum; inactive = score below 0.9.

These compounds were tested on E-selectin (Homo sapiens) (UniProt P16581) (assay: BSK_LPS_Eselectin: BioMAP Diversity Plus: LPS Assay for Eselectin Biomarker Activity (AID 2283077)). Conditions: primary human HUVEC with PBMC; actives raise or lower the signal.
Outline: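 E-selectin ELISA on LPS-stimulated endothelial cell/PBMC co-cultures, read 24 h post-treatment; gains and losses fitted against DMSO. Parallel SRB staining (0.1% SRB after 10% TCA fixation, 560 nm) flags overt cytotoxicity.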

Chain of E-selectin (Homo sapiens) (P16581 whole entry, looked up): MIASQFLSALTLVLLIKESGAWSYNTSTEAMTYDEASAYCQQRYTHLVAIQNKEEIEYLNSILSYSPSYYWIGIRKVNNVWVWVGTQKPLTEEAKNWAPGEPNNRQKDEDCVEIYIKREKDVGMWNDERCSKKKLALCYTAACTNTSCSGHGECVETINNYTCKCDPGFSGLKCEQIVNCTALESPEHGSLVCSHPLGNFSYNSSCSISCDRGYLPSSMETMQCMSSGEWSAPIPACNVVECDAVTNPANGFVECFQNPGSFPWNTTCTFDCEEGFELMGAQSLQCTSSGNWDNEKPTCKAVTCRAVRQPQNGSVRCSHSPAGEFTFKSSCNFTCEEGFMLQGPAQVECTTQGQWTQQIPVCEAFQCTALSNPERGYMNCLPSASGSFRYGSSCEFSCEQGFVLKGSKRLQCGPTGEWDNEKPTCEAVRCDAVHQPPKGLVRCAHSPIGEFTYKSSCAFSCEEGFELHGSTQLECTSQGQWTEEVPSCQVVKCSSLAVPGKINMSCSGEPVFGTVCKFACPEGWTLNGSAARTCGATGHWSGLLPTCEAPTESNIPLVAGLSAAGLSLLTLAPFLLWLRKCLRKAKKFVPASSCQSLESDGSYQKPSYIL

SMILES | AC50 | outcome
CCCCCCc1ccc(O)cc1O | 31.8 µM (active) | 
COc1ccc2sc(C(=O)Nc3nnn[nH]3)c(OC(C)C)c2c1 | 23.4 µM (active) | 
CN(C)c1ccc(N=NS(=O)(=O)O)cc1 |  | inactive
Nc1nc2ncc(CNc3ccc(C(=O)N[C@@H](CCC(=O)O)C(=O)O)cc3)nc2c(=O)[nH]1 |  | inactive
CCn1nc(Cc2ccccc2)cc1C1CCN(C[C@H]2C[C@H](N(C)[C@@H](C(=O)O)C(C)C)C[C@@H]2c2cccc(F)c2)CC1 |  | inactive
Cc1ccc(C)c(O)c1 |  | inactive
C=CC(=C)CCC=C(C)C |  | inactive
O=C1OC(=O)C2C3C=CC(C3)C12 (stereo not drawn) |  | inactive
CCOC(=O)COc1ccc2c(c1)CC(NCC(O)c1cccc(Cl)c1)CC2 (stereo not drawn) |  | inactive
CCOCCOCCOCCO |  | inactive
CCCC(=O)OCC |  | inactive
O=C(O)c1cc(N=Nc2ccc(S(=O)(=O)Nc3ccccn3)cc2)ccc1O |  | inactive
O=C(NS(=O)(=O)/C=C/c1ccccc1)c1ccc(F)cc1Cl |  | inactive
C[C@](N)(Cc1ccc(O)c(O)c1)C(=O)O |  | inactive
CCCCC(CC)COC(=O)CCCCCCCCC(=O)OCC(CC)CCCC (stereo not drawn) |  | inactive
CCCCCCCCCCCCc1ccccc1 |  | inactive
O=P(OC(CCl)CCl)(OC(CCl)CCl)OC(CCl)CCl |  | inactive
CNS(=O)(=O)c1cc(C(=O)N2CCC(CCN3C4CCC3CC(n3c(C)nc5ccccc53)C4)(c3cccc(F)c3)CC2)c(Cl)cc1F (stereo not drawn) |  | inactive
Oc1ccc2c(c1)-c1ccccc1C2 |  | inactive
CC(C)CCCCCCOC(=O)c1ccc(C(=O)OCCCCCCC(C)C)c(C(=O)OCCCCCCC(C)C)c1 |  | inactive
O=C(O)CCN(C1(C(=O)NO)CCCC1)S(=O)(=O)c1ccc(Oc2ccc(F)cc2)cc1 |  | inactive
COc1cccc(-c2ccc(/C=C\CN3CCCCCC3)cc2Cl)c1 |  | inactive
O=C(OC[C@H]1O[C@@H](OC(=O)c2cc(O)c(O)c(OC(=O)c3cc(O)c(O)c(O)c3)c2)[C@H](OC(=O)c2cc(O)c(O)c(OC(=O)c3cc(O)c(O)c(O)c3)c2)[C@@H](OC(=O)c2cc(O)c(O)c(OC(=O)c3cc(O)c(O)c(O)c3)c2)[C@@H]1OC(=O)c1cc(O)c(O)c(OC(=O)c2cc(O)c(O)c(O)c2)c1)c1cc(O)c(O)c(OC(=O)c2cc(O)c(O)c(O)c2)c1 |  | inactive
Clc1nc(Cl)c(Cl)c(Cl)c1Cl | 30.9 µM (active) | 
COc1ccc(/C=C/S(=O)(=O)NC(=O)c2ccc(C)cc2Cl)cc1 |  | inactive
COC(=O)CC(=O)OC |  | inactive
O=c1[nH]c2ccc(S(=O)CCN3CCC(Cc4ccc(F)cc4)CC3)cc2o1 (stereo not drawn) |  | inactive
CC[C@H](C)C(=O)O[C@H]1C[C@@H](C)C=C2C=C[C@H](C)[C@H](CC[C@@H]3C[C@@H](O)CC(=O)O3)[C@H]21 | 0.398 µM (active) | 
Cc1c(-c2cccnc2)c2ccccc2n1CCCCC(=O)O |  | inactive

These compounds were tested on Interleukin-8 (IL8), CXCL8 (gene 3576) (assay: BSK_LPS_IL8: BioMAP Diversity Plus: LPS Assay for Interleukin-8 (IL8) Biomarker Activity (AID 2283078)). Conditions: primary human HUVEC with PBMC; actives raise or lower the signal.
Outline: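 ELISA read-out of IL-8 after 24 h chemical treatment of LPS-activated endothelial/PBMC human primary co-cultures. Changes either up or down relative to DMSO; overt cytotoxicity checked by sulforhodamine B staining in parallel wells.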

SMILES | AC50 | outcome
CCCCCCc1ccc(O)cc1O | 29.6 µM (active) | 
COc1ccc2sc(C(=O)Nc3nnn[nH]3)c(OC(C)C)c2c1 | 28.5 µM (active) | 
CN(C)c1ccc(N=NS(=O)(=O)O)cc1 |  | inactive
Nc1nc2ncc(CNc3ccc(C(=O)N[C@@H](CCC(=O)O)C(=O)O)cc3)nc2c(=O)[nH]1 |  | inactive
CCn1nc(Cc2ccccc2)cc1C1CCN(C[C@H]2C[C@H](N(C)[C@@H](C(=O)O)C(C)C)C[C@@H]2c2cccc(F)c2)CC1 |  | inactive
Cc1ccc(C)c(O)c1 |  | inactive
C=CC(=C)CCC=C(C)C |  | inactive
O=C1OC(=O)C2C3C=CC(C3)C12 (stereo not drawn) |  | inactive
CCOC(=O)COc1ccc2c(c1)CC(NCC(O)c1cccc(Cl)c1)CC2 (stereo not drawn) | 27.4 µM (active) | 
CCOCCOCCOCCO |  | inactive
CCCC(=O)OCC |  | inactive
O=C(O)c1cc(N=Nc2ccc(S(=O)(=O)Nc3ccccn3)cc2)ccc1O |  | inactive
O=C(NS(=O)(=O)/C=C/c1ccccc1)c1ccc(F)cc1Cl |  | inactive
C[C@](N)(Cc1ccc(O)c(O)c1)C(=O)O |  | inactive
CCCCC(CC)COC(=O)CCCCCCCCC(=O)OCC(CC)CCCC (stereo not drawn) |  | inactive
CCCCCCCCCCCCc1ccccc1 |  | inactive
O=P(OC(CCl)CCl)(OC(CCl)CCl)OC(CCl)CCl |  | inactive
CNS(=O)(=O)c1cc(C(=O)N2CCC(CCN3C4CCC3CC(n3c(C)nc5ccccc53)C4)(c3cccc(F)c3)CC2)c(Cl)cc1F (stereo not drawn) | 20 µM (active) | 
Oc1ccc2c(c1)-c1ccccc1C2 |  | inactive
CC(C)CCCCCCOC(=O)c1ccc(C(=O)OCCCCCCC(C)C)c(C(=O)OCCCCCCC(C)C)c1 |  | inactive
O=C(O)CCN(C1(C(=O)NO)CCCC1)S(=O)(=O)c1ccc(Oc2ccc(F)cc2)cc1 |  | inactive
COc1cccc(-c2ccc(/C=C\CN3CCCCCC3)cc2Cl)c1 |  | inactive
O=C(OC[C@H]1O[C@@H](OC(=O)c2cc(O)c(O)c(OC(=O)c3cc(O)c(O)c(O)c3)c2)[C@H](OC(=O)c2cc(O)c(O)c(OC(=O)c3cc(O)c(O)c(O)c3)c2)[C@@H](OC(=O)c2cc(O)c(O)c(OC(=O)c3cc(O)c(O)c(O)c3)c2)[C@@H]1OC(=O)c1cc(O)c(O)c(OC(=O)c2cc(O)c(O)c(O)c2)c1)c1cc(O)c(O)c(OC(=O)c2cc(O)c(O)c(O)c2)c1 |  | inactive
Clc1nc(Cl)c(Cl)c(Cl)c1Cl | 32.7 µM (active) | 
COc1ccc(/C=C/S(=O)(=O)NC(=O)c2ccc(C)cc2Cl)cc1 |  | inactive
COC(=O)CC(=O)OC |  | inactive
O=c1[nH]c2ccc(S(=O)CCN3CCC(Cc4ccc(F)cc4)CC3)cc2o1 (stereo not drawn) |  | inactive
CC[C@H](C)C(=O)O[C@H]1C[C@@H](C)C=C2C=C[C@H](C)[C@H](CC[C@@H]3C[C@@H](O)CC(=O)O3)[C@H]21 |  | inactive
Cc1c(-c2cccnc2)c2ccccc2n1CCCCC(=O)O |  | inactive
